According to the supplement of paper PMC11732987, “Enantioselective OTUD7B fragment discovery through chemoproteomics screening and high-throughput optimisation” (Communications Chemistry, 2025):

Key:
Assay in all cases: log2 ratio of Biotin-Ahx-Ub-VS probe labelling (fragment/DMSO); higher = less target engagement (more negative = stronger competition), active = hit call of the paper (q ≤ 0.05, log2 ratio ≤ -1)
Settings in all cases: compound concentration: 200 uM; treatment time: 3 h
USP19 = biological target: T1, USP19 (UniProt O94966)
T1 sequence (whole entry): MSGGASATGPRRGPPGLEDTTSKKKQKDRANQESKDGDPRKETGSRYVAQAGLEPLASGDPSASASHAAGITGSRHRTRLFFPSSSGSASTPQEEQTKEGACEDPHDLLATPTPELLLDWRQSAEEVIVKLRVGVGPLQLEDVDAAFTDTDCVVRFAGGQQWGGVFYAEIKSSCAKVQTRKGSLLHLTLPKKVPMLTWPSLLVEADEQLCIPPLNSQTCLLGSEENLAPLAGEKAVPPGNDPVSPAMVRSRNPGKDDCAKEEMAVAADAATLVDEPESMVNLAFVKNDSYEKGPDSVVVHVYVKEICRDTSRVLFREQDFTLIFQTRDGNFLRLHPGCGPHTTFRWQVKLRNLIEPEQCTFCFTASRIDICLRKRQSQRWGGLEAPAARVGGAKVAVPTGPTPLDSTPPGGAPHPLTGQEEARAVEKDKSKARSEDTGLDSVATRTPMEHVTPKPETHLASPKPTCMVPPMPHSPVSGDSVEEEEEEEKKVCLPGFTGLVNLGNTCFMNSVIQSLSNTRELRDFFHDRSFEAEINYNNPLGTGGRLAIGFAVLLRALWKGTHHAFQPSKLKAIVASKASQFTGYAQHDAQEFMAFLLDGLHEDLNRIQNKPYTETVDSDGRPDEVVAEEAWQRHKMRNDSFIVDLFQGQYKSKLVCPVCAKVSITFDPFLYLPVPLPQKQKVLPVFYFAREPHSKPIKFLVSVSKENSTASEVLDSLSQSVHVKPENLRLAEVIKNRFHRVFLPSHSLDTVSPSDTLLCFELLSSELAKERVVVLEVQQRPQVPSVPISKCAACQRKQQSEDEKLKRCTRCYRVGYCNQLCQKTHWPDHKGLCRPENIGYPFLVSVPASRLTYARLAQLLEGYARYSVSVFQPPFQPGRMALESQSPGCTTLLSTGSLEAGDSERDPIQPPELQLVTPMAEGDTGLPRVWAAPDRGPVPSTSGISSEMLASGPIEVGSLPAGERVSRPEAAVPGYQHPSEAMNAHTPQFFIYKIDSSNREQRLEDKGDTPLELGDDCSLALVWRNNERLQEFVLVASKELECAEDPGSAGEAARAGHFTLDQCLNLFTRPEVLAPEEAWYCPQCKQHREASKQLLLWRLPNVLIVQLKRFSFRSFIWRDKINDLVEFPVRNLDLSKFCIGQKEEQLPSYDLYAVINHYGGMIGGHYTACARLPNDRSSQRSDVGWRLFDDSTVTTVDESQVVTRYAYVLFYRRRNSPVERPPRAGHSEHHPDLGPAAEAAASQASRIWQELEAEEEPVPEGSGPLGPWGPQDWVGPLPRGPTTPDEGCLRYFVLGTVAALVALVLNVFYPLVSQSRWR
Outline: (§1)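 The table lists average log2 ratios of fragment over vehicle, from an unpaired t-test on global-median-normalised Spectronaut label-free quantities. Proteins with ≥2 unique peptides were used. Samples were HEK293T lysate (495 µg) treated in triplicate with fragment at 200 µM or vehicle for 3 h, then with Biotin-Ahx-Ub-VS (0.5 µM final) for 1 h, with labelled DUBs NeutrAvidin-enriched and run by diaPASEF LC-MS/MS.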

USP22 = biological target: T2, USP22 (UniProt Q9UPT9)
T2 sequence (whole entry): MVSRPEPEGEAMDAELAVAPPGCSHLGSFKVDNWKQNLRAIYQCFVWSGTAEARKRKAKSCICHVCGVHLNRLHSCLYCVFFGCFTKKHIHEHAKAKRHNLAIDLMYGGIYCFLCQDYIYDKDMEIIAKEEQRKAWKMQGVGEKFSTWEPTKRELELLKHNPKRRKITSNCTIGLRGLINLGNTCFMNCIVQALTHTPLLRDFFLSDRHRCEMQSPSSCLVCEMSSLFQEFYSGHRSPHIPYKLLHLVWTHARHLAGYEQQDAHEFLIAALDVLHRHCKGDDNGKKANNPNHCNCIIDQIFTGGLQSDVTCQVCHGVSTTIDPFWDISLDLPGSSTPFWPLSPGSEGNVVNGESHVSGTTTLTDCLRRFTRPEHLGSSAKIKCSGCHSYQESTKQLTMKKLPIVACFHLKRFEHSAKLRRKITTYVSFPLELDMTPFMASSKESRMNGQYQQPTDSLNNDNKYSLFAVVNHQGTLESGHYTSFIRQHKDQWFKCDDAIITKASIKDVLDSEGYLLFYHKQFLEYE
Outline: as §1

USP24 = USP24 (UniProt Q9UPU5)
Chain of USP24 (Q9UPU5 whole entry): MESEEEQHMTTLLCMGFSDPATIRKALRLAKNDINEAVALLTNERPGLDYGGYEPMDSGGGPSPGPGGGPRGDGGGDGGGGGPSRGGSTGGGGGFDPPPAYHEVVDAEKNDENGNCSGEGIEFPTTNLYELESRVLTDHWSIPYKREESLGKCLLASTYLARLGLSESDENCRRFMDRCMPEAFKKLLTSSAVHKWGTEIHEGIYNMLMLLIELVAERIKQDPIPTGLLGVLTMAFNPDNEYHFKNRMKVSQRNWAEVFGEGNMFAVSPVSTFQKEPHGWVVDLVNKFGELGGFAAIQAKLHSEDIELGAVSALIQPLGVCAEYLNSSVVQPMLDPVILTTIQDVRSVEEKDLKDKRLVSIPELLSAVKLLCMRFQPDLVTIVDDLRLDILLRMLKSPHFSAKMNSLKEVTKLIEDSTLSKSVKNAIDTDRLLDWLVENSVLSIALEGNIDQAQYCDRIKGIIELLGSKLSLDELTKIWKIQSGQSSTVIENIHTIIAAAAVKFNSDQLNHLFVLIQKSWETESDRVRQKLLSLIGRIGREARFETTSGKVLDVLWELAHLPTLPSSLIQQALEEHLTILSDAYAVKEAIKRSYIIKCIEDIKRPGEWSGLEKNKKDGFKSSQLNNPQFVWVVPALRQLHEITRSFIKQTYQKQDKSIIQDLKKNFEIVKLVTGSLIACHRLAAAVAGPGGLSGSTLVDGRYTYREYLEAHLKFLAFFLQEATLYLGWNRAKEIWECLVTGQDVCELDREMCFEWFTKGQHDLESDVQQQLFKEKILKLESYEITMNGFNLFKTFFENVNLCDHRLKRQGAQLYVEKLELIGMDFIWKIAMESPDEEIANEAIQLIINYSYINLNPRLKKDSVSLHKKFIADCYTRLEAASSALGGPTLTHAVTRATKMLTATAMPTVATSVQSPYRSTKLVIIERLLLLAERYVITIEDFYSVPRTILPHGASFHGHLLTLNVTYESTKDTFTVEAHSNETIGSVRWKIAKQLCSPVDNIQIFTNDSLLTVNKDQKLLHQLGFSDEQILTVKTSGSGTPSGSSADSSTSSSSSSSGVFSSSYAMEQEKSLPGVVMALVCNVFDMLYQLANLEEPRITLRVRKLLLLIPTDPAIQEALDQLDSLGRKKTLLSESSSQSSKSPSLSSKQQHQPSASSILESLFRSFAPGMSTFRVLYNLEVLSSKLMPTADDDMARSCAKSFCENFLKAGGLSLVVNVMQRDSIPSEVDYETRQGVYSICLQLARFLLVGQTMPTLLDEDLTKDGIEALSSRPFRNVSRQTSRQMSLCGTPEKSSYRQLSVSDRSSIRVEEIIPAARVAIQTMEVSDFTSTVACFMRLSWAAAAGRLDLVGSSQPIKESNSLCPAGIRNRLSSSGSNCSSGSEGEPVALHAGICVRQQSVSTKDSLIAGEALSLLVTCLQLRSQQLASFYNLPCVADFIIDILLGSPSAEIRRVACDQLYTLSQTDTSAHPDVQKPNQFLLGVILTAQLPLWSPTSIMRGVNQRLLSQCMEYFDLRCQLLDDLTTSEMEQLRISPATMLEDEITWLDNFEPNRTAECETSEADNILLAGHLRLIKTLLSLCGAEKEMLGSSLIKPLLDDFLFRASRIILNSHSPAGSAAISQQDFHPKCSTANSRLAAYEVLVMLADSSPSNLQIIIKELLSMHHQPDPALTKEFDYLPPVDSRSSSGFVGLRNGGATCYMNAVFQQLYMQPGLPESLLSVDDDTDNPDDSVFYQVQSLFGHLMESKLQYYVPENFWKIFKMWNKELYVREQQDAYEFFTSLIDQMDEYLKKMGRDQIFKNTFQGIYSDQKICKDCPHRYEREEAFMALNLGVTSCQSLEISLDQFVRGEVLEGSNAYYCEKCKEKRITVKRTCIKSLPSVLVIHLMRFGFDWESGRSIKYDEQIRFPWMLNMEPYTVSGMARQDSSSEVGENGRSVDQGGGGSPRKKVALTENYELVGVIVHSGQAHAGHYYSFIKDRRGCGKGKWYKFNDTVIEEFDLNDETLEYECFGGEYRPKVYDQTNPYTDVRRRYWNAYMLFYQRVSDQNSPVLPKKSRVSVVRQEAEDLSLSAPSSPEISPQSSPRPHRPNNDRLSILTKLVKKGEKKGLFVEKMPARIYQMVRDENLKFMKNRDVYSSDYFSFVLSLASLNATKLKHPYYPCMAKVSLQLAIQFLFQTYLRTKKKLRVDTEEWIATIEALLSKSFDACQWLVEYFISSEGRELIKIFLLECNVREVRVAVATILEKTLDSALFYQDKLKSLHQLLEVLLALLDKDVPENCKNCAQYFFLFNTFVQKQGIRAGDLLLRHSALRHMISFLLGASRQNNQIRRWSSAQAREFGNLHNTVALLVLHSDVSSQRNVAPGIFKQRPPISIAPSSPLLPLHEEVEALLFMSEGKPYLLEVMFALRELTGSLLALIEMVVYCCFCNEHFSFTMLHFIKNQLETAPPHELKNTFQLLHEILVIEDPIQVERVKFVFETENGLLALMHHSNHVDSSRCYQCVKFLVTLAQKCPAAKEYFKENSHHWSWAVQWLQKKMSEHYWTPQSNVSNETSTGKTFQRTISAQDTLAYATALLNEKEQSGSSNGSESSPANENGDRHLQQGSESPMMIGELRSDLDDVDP
Outline: as §1

USP25 = biological target: T3, USP25 (UniProt Q9UHP3)
T3 sequence (whole entry): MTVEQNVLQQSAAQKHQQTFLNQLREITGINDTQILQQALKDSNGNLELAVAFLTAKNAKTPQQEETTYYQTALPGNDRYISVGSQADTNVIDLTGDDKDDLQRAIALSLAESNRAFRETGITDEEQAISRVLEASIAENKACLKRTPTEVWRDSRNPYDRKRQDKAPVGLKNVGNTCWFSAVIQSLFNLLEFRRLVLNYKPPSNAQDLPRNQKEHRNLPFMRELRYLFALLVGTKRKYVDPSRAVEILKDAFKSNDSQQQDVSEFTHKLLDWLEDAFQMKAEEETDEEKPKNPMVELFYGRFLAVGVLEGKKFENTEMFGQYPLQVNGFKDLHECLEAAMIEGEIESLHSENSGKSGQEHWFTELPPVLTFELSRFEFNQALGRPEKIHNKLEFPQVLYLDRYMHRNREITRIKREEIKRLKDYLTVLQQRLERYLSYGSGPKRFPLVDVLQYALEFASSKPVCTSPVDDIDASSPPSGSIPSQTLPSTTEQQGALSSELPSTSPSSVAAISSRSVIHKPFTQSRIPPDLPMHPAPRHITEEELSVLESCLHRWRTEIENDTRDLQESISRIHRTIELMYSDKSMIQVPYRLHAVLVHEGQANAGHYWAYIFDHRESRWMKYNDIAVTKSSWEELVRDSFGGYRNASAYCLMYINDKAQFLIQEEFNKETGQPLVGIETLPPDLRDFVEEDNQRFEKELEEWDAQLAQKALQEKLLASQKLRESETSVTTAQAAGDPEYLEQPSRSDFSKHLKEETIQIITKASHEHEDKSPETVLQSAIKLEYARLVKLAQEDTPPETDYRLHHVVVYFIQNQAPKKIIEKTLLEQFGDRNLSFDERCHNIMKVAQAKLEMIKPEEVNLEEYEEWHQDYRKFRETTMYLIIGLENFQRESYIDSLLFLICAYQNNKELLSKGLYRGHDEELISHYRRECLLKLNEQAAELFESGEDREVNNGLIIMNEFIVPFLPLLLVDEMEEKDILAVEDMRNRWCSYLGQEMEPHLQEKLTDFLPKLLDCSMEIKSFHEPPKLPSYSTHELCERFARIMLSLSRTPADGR
Outline: as §1

USP28 = biological target: T4, USP28 (UniProt Q96RU2)
T4 sequence (whole entry): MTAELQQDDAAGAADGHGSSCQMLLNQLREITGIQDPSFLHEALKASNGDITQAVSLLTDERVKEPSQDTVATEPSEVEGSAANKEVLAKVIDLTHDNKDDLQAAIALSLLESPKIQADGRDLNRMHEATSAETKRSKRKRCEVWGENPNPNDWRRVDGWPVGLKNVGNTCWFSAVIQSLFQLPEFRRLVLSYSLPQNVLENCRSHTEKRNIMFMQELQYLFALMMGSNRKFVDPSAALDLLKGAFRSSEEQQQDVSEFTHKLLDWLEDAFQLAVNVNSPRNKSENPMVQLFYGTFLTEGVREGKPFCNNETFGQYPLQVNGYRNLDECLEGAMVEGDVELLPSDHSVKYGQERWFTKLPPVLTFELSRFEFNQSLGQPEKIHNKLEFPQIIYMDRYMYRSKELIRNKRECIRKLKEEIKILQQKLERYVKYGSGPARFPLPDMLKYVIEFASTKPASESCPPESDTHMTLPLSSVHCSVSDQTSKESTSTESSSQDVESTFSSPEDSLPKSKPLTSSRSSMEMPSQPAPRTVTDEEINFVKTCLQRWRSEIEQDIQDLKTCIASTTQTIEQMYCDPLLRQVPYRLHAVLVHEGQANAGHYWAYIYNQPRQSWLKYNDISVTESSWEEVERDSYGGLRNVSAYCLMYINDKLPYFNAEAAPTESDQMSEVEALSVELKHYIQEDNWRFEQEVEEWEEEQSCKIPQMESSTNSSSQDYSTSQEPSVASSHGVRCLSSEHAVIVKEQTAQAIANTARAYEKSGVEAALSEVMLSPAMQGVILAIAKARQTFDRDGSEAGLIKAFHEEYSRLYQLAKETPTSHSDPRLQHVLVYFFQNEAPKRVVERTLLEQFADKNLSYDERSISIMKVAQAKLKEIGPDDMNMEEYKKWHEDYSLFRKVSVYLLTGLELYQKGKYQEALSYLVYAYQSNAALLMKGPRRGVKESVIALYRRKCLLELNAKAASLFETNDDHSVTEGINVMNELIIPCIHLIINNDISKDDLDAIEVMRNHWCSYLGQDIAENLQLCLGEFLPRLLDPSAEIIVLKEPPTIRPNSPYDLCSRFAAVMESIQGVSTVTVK
Outline: as §1

Measured: log2 ratio of Biotin-Ahx-Ub-VS probe labelling

Cl.O=C(CCl)NCc1cc2c(nc1O)CCCC2
inactive: USP19 -0.0739 | USP22 -0.0357 | USP24 -0.254 | USP25 -0.59 | USP28 -0.576
